# Reference: PubChem BioAssay AID2284379 (EPA ToxCast)
# Results filed as inconclusive are left out. Calls of active or inactive are those of the source. The calls were made as follows: active = hit-call score of the fitted dose curve at least 0.9, where 1 is the maximum; inconclusive = response in the unintended direction; inactive = score below 0.9.
# Assay: ATG_M_32_EcoTox2: Attagene TRANS-FACTORIAL EcoTox-2 HepG2 Assay for M32 Transcription Factor (Internal Marker)
# Protocol: ATG_EcoTox2 is a cell-based, multiplexed assay created by modifying the existing Attagene TRANS-FACTORIAL system to include a panel of nuclear receptors from some or all the following species: human (Homo sapiens), african clawed frog (Xenopus laevis), rainbow trout (Oncorhynchus mykiss), japanese medaka (Oryzias latipes), and zebrafish (Danio rerio). The ECOTOX2-FACTORIAL format uses HepG2, a human liver cell line, with measurements taken at 24 hours after chemical dosing in a 24-well plate. ATG_M_32_EcoTox2 is one of 29 assay components calculated in the ATG_EcoTox2 assay. It is designed to make measurements of mRNA induction, a form of inducible reporter, as detected with fluorescence intensity signals by Reverse transcription polymerase chain reaction (RT-PCR) and Capillary electrophoresis technology.The assay endpoint ATG_M_32_EcoTox2 was analyzed in the positive analysis fitting direction relative to DMSO as the negative control and baseline of activity. Using a type of inducible reporter, measures of mRNA for gain-of-signal activity can be used to understand the background control at the transcription factor-level as they relate to the gene. Furthermore, this assay endpoint can be referred to as a secondary readout, because this assay has produced multiple assay endpoints where this one serves a background control function. To generalize the intended target to other relatable targets, this assay endpoint is annotated to the background measurement intended target family, where the subfamily is internal marker.
# Human liver HepG2 cells are transiently transfected with multiple reporter transcription units (MRTUs) in 6-well plates using FuGene 6 reagent (Roche; 3 ml FuGene/1 mg DNA). The MRTU constructs are regulated by a cis-regulating element (promoter). Each RTU expresses a GAL4-UAS that regulates the transcription of a nearby target reporter gene sequence. A major difference between the CIS and TRANS system is that in CIS activities of endogenous TFs are measured, whereas the TRANS assay evaluates changes in activities of exogenous, chimeric NR-Gal4 proteins. […] At the end of 24 hour incubation, total RNA was isolated using TriZol reagent (Invitrogen). The isolated RNA is then reverse-transcribed using oligo(dT) primer and Mo-MLV reverse transcriptase (Invitrogen) with DNAse I (Ambion) treatment for 30 min. The one-tenth of the produced cDNA was amplified by PCR using Taq DNA polymerase (Invitrogen) and two reporter sequence-specific primers. The PCR products were fluorescently labeled by primer extension with 6-arboxyfluorescein (6-FAM) 5'-labeled reporter sequence-specific primer (2 min at 95 C, 20 s at 68 C and 10 min at 72 C) and these products were digested with 5U of HpaI (New England Biolabs) for 2h at 37 C. The fragments were purified using Qiaquick PCR columns (Qiagen), analyzed on an ABI 3130xL genetic analyzer (Applied Biosystems) with peak positions identified by using a set of X-rhodamine (ROX)-labeled MapMarker1000 molecular weight standards (BioVentures). The raw capillary electrophoresis data was processed using Attagraph software (Attagene).
row,Structure (SMILES),outcome
1,CC(c1cc2ccccc2s1)N(O)C(N)=O (stereo unspecified),inactive
2,C[C@@H]1C[C@H]2[C@@H]3CCC4=CC(=O)C=C[C@]4(C)[C@@]3(F)[C@@H](O)C[C@]2(C)[C@@]1(O)C(=O)COP(=O)(O)O,inactive
3,CC(C)OC(=O)C(C)(C)Oc1ccc(C(=O)c2ccc(Cl)cc2)cc1,inactive
4,Cc1c(C)c2c(c(C)c1O)CCC(C)(COc1ccc(CC3SC(=O)NC3=O)cc1)O2 (stereo unspecified),inactive
5,CN(CCOc1ccc(CC2SC(=O)NC2=O)cc1)c1ccccn1 (stereo unspecified),inactive
6,Cc1nc(-c2ccc(C(F)(F)F)cc2)sc1C(=O)NCc1ccc(OC(C)(C)C(=O)O)cc1,inactive
